Bioassay records from PubChem.
PLK1 PBD block = qHTS for Inhibitors of PLK1-PDB (polo-like kinase 1 - polo-box domain): Primary Screen; Serine/threonine-protein kinase PLK1 (Homo sapiens), P53350; Plk1 PBD binding of FITC phosphopeptide, fluorescence polarization; Potency, µM, most hits filed as inhibitors; hit rate 2.8% among 360,000; AID 720504, 2013; also: series mostly up to about 57 µM; nearly all actives have a fitted effect of over 65% in size
MmCpn inh = Inhibitors of TCP-1 ring complex (TRiC) of Methanococcus maripaludis (MmCpn): qHTS | purified Mm-Cpn ATPase, ADP Transcreener TR-FRET | Potency, µM (top dose mostly 76.9 µM), usual class: inhibitors | hit rate 0.031% among 330,000 | AID 504842, 2011; also: nearly all actives have a fitted effect of over 80% in size
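Reaction buffer contained 30 mM Tris pH 7.4, 100 mM KCl, 5 mM MgCl2 and 1 mM DTT. Mm-CPN (25 nM final) hydrolysed 10 uM ATP over 30 min at 37°C; ADP was read by HTRF.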
CCT chaperon mod = High-Throughput Screening for Modulators of Cytosolic Chaperonin Activity. purified chaperonin ATPase assay, HTRF ADP detection, 30 min. activity change, % (concentration not given with the values), hits read low. hit rate 0.3% among 360,000; in the data active = activity change below about -30%
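First, chaperonin was dispensed at 40 nM or 20 nM final depending on batch activity. Next, compounds were pinned at 76 uM and ATP added at 10 uM. After 30 min at 37 °C, ADP detection reagents ran 30 min at ambient temperature.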
G9a inh = qHTS Assay for Inhibitors of Histone Lysine Methyltransferase G9a; Histone-lysine N-methyltransferase EHMT2 (Homo sapiens), Q96KQ7; G9a H3K9 monomethylation, AlphaScreen, 2 h; Potency, µM (doses to about 102 µM), hits mostly inhibitors; hit rate 8.8% among 350,000; AID 504332, 2011; also: nearly all actives have a fitted effect of over 75% in size
Target sequence (Q96KQ7 913-1193 limits assumed): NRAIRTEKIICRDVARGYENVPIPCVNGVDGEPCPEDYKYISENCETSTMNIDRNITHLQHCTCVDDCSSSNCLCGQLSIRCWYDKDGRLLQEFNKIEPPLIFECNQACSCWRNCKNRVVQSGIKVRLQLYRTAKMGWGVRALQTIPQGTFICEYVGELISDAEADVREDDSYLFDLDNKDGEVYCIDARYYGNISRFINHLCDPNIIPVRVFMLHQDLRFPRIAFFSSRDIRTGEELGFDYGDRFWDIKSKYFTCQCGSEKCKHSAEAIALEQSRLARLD
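Signal arises when biotinylated H3K9 peptide, once monomethylated, bridges streptavidin donor and antibody-captured acceptor beads. Enzyme at 20 nM was preincubated 15 min with test compounds; peptide 500 nM and SAM 20 uM then reacted for 2 h.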
VDR inhibitor = Inhibitors of the vitamin D receptor (VDR): qHTS. VDR-SRC2-3 peptide fluorescence polarization, 2 h. Potency, µM, usual class: inhibitors. hit rate 0.93% among 400,000. AID 504847, 2011
Target sequence (P11473 whole entry, looked up): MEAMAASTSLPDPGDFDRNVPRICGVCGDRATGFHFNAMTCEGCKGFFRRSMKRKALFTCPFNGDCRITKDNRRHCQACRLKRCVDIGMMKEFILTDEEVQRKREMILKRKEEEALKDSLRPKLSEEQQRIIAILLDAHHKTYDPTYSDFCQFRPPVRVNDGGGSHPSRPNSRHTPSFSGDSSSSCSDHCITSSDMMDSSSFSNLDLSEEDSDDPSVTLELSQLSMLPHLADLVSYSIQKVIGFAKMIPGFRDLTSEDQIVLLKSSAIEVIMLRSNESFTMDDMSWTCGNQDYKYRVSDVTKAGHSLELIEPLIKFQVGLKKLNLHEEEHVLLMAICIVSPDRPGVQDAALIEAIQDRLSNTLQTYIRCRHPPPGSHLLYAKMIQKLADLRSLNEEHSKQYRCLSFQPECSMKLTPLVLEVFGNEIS
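Fluorescence polarization assay measuring small-molecule disruption of VDR binding to the coregulator peptide SRC2-3. Compounds were pin-transferred (23 nl) into the reagent mix and incubated 2 h at room temperature before reading.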
Sfp inh = qHTS Assay for Inhibitors of Bacillus subtilis Sfp phosphopantetheinyl transferase (PPTase). 4'-phosphopantetheinyl transferase ffp (Bacillus subtilis), Q9F4F7. Biochemical Sfp PPTase activity, qHTS. Potency, µM, most hits filed as inhibitors. hit rate 3.5% among 310,000. AID 1490, 2009;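 also: the enzyme is Sfp with the accession as filed and its product quenches rhodamine fluorescence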
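Fluorescence-quenching assay: 15 nM Sfp-PPTase preincubated 15 min at room temperature with compound, then 5 uM rhodamine-CoA and 12.5 uM BHQ-2-labelled YbbR peptide added. Fluorescence (ex 525/em 598 nm) read at start and after 30 min; difference gives rate.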
Hits are given with their value; . = inactive; ? = inconclusive; / = no result given; [ ] = dose if it differs, or a comment. Rows were chosen to be rich in hits. Some 10% of all compounds tested hit in one or more screens of this group. Unless noted, calls follow the shape of the dose curve; as a rule, active = well fitted curve in the direction sought with a large enough effect; inconclusive = small, poorly fitted or top-dose-only effect, or another doubt; inactive = no such curve, though single readings can be large; an effect the other way counts as inactive or inconclusive.

SMILES | PLK1 PBD block | MmCpn inh | CCT chaperon mod | G9a inh | VDR inhibitor | Sfp inh
O=C(OCc1ccccc1)c1cn(-c2ccccc2)nc1-c1ccncc1 | . | . | . | . | . | 89µM
Cc1[nH]c2ccccc2c1C(=O)COC(=O)c1ccc([N+](=O)[O-])s1 | . | . | . | 32µM | . | .
O=C(CC1N=C2c3ccccc3N=C(SCc3cccc(F)c3)N2C1=O)NCc1ccc2c(c1)OCO2 (stereo unspecified) | / | / | / | . | . | /
COc1ccc(Br)cc1C(=O)Nc1ccccc1N1CCN(C(=O)c2ccccc2)CC1 | 24µM | . | . | . | . | .
COc1ccc(Cl)cc1S(=O)(=O)NC(C)C(=O)NCc1ccncc1 (stereo unspecified) | . | . | -66.1 | . | . | .
CC1(C)SC(=Nc2ccccc2)N(S(=O)(=O)c2ccccc2)C1=O | . | . | . | . | . | .
O=C(CSc1nnc(-c2ccncc2)n1Cc1ccco1)Nc1nc(-c2ccccc2)cs1 | . | . | . | 28µM | . | .
CCN(CC)CCN1C(=O)C(=O)/C(=C(/O)c2ccc(OC)cc2)C1c1ccco1 (stereo unspecified) | . | . | . | 40µM | . | .
C=CCn1c(SCc2nc3ccccc3c(=O)[nH]2)nc2ccccc2c1=O | . | . | . | 7.94µM | . | 50.1µM
Cc1ccc(/C=C2\CCCC3=C2NC(=S)NC3c2ccc(C)cc2)cc1 (stereo unspecified) | ? | . | . | 8.91µM | ? | 25.1µM
CC(=O)Nc1sc2c(c1C#N)CCC2 | . | . | . | . | . | .
COc1ccc(N2CCN(C(=O)CN=C3NS(=O)(=O)C(c4ccc(C)cc4)=C3C)CC2)cc1 | . | . | . | 40µM | . | .
Cc1scc(CN2CCN(c3ccc(F)cc3)CC2)c1C | / | / | / | ? | . | /
CCC(C)NC(=O)Cn1c(=O)n(-c2ccc(C)c(C)c2)c(=O)c2c3c(sc21)CCCCC3 (stereo unspecified) | / | / | / | . | . | /
C=CCc1ccc(OCCCCN2CC(C)OC(C)C2)c(OC)c1 (stereo unspecified) | . | . | . | 3.2µM | . | .
CCOc1ccc(NC(=O)CN(C)C(=O)c2ccncc2)cc1OCC | . | . | . | 39.8µM | . | ?
COc1ccc(-c2cn3c(C)c(C(=O)Nc4ccncc4)sc3n2)cc1 | . | 44.7µM | . | 12.6µM | . | 44.7µM
COc1ccc(OC)c(/C=C(\C)C(=O)c2c(C)cc(C)[nH]c2=O)c1 | . | / | -42.4 | / | . | /
O=C(NCc1ccccc1Cl)C1CCN(S(=O)(=O)c2ccc3c(c2)CCCN3C(=O)C2CCC2)CC1 | / | / | / | . | . | /
COc1ccc(Br)cc1CNC(=O)c1ccc2c(c1)nc1n2CCCCC1 | / | / | / | . | . | /
COc1ccccc1-n1c(CNC(=O)c2ccco2)nnc1SCC(=O)Nc1cc(C)ccc1C | 2.99µM | . | . | . | . | .
Cc1ccc(S(=O)(=O)CCC(=O)OCC(=O)N2CCN(S(=O)(=O)c3ccccc3)CC2)cc1 | . | . | . | 50µM | . | /
CCc1nnc(NC(=O)CSc2nc3c(cc2C#N)CCCC3)s1 | . | . | . | . | . | .
O=[N+]([O-])c1cc(-c2n(-c3ccccn3)c3ccccc3[n+]2-c2ccccn2)ccc1Cl | . | . | . | 50µM | . | .
CC(=O)Nc1cccc(N=NN2CCOCC2)c1 | . | . | . | / | . | .
SMILES | PLK1 PBD block | MmCpn inh | CCT chaperon mod | G9a inh | VDR inhibitor | Sfp inh
COc1ccc(Cc2nnc(NCCO)[nH]c2=O)cc1 | . | . | . | . | . | .
O=C(c1ccc(Cl)cc1)N1CCC(c2ccncc2)CC1 | / | / | / | . | . | /
C[n+]1ccc(/C=C/c2ccc3ccccc3c2)cc1 | / | / | / | 7.08µM | ? | .
O=C(NN1CCOCC1)c1ccccc1F | . | . | . | / | . | .
S=C(Nc1ccc(-c2nc3ccccc3[nH]2)cc1)Nc1cccnc1 | ? | . | . | 45µM | ? | .
COC(=O)c1sc(SC)c(S(=O)(=O)C(C)C)c1N/N=C(\C#N)C(=O)c1ccccc1 | . | . | . | 45µM | . | .
CCSc1ncc(Cl)c(C(=O)N(Cc2ccc(N(C)C)cc2)Cc2ccco2)n1 | / | / | / | 12.6µM | . | /
COc1ccc(C2=Nn3c(nnc3-c3ccccc3O)SC2)cc1OC | / | / | / | / | / | 45µM
Cc1nnc(-c2ccc(N3CCOCC3)c([N+](=O)[O-])c2)o1 | . | . | . | .[2.33 µM] | . | /
COC(=O)c1cc2sc(Cl)cc2n1Cc1nc(-c2ccccc2)oc1C | . | . | . | . | . | 79µM
CCC(c1nnc(SCC(=O)NCCc2ccc(OC)c(OC)c2)n1Cc1ccccc1)N(C)C (stereo unspecified) | . | . | . | . | . | .
O=C(NCc1ccccc1)c1ccc(CSc2nc3cccnc3n2Cc2cccc(F)c2)cc1 | / | / | / | . | . | /
O=C(CCNS(=O)(=O)c1cccs1)N1CCN(c2cccc(C(F)(F)F)c2)CC1 | . | . | . | .[2.33 µM] | . | /
N#CC(C#N)=c1ccc2c(c1)NC1(CCCCC1)N=2 | . | ? | . | 11µM | ? | .
CC(=O)c1ccc(OC2C(O)COC2/C=C/c2ccc(Cl)cc2)cc1 (stereo unspecified) | / | / | / | / | / | .
COc1cccc(-c2nc(SC(C(C)=O)C(=O)N(C)C)c3c(=O)n(C)c(=O)n(C)c3n2)c1 (stereo unspecified) | / | / | / | . | . | /
CCCN[C@@H](C)C(=O)Nc1c(C)csc1C(=O)OC | / | / | / | .[21.5 µM] | . | .
Cc1cc(C)c2nc(SCC(=O)Nc3ccccc3N3CCOCC3)c(C#N)cc2c1 | 30µM | / | . | / | . | /
O=C(CCn1c(=O)c2sccc2n(Cc2cccc(F)c2)c1=O)NCc1ccc2c(c1)OCO2 | / | / | / | . | . | /
O=C(O/N=C\c1ccc(N2CCCCC2)c([N+](=O)[O-])c1)c1cccc(Cl)c1 | . | . | . | 28µM | . | .
CCOC(CN=c1nc(N(C)C)ss1)OCC | 6.7µM | / | . | / | ? | /
O=C(Nc1ccc(O)c2c(=O)cc(-c3ccccc3Cl)oc12)c1ccc(F)cc1 | . | . | . | ? | . | .
CCN(CC)S(=O)(=O)c1ccc(N2CCCC2)c(NC(=O)c2ccc(N3CCCC3=O)cc2)c1 | . | . | . | 35µM | . | /
O=C(CSc1nc2ccccc2s1)CSc1nc2ccccc2s1 | . | . | . | .[12.7 µM] | . | ?
CC1CCCC(NCC(O)COC(c2ccc(F)cc2)c2ccc(F)cc2)C1C (stereo unspecified) | . | . | . | 8.91µM | . | .
O=[N+]([O-])c1ccc(COc2ccc(CN3CCOCC3)cc2)cc1 | . | / | . | / | . | /
